From PubChem BioAssay (NCATS)
Results filed as inconclusive are left out. Calls of active or inactive are those of the source. Calls come from the whole dose curve; as a rule, active = well fitted cell-killing curve with a large enough effect; inconclusive = small, poorly fitted or top-dose-only effect, or effect the other way; inactive = flat fitted curve, though single readings scatter.

What was measured:
Assay in all cases: Primary qHTS to identify gynecologic anti-cancer compounds using libraries of approved drugs and bioactive compounds (AID 1345084); note: nearly all actives have a fitted effect of over 55% in size
Hek293T = settings: Gynecologic cancer cell panel viability, ATPlite luminescence, 48 h, control line for the selectivity index; series mostly up to 57.5 µM
How it was run: (§1)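 Luminescence from the ATPlite ATP-monitoring reagent indicates viable cell number; lower signal means cytotoxicity. Cells received compound 16 h after seeding and were exposed for 48 h across five concentrations.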

JEG-3 = settings: Gynecologic cancer cell panel viability, ATPlite luminescence, 48 h; series mostly up to 57.5 µM
How it was run: as §1

OV90 = settings: Gynecologic cancer cell panel viability, ATPlite luminescence, 48 h; series mostly up to 57.5 µM
How it was run: as §1

PA-1 = settings: Gynecologic cancer cell panel viability, ATPlite luminescence, 48 h; series mostly up to 57.5 µM
How it was run: as §1

SKOV3 = settings: Gynecologic cancer cell panel viability, ATPlite luminescence, 48 h; series mostly up to 57.5 µM
How it was run: as §1

Tov-21-G = settings: Gynecologic cancer cell panel viability, ATPlite luminescence, 48 h; series mostly up to 57.5 µM
How it was run: as §1

Tov112D = settings: Gynecologic cancer cell panel viability, ATPlite luminescence, 48 h; series mostly up to 57.5 µM
How it was run: as §1
% is set by controls: 0 for no effect and ±100 for the full control effect.

c1nc(NC2CCCCCC2)c2cc(CNC[C@H]3CCCO3)sc2n1
inactive: Potency (Hek293T) | Potency (JEG-3) | Potency (OV90) | Potency (PA-1) | Potency (SKOV3) | Potency (Tov-21-G) | Potency (Tov112D)

CC(C)(O)C1=CCC23COC(C2)C(O)(C(=O)O)CCC13 (stereo not given)
inactive: Potency (Hek293T) | Potency (JEG-3) | Potency (OV90) | Potency (PA-1) | Potency (SKOV3) | Potency (Tov-21-G) | Potency (Tov112D)

C=C1C(=O)OC2CC(C)=C(C(C)CCCO[C@@H]3O[C@H](CO)[C@@H](O)[C@H](O)[C@H]3O)C(O)C12 (stereo not given in full)
inactive: Potency (Hek293T) | Potency (JEG-3) | Potency (OV90) | Potency (PA-1) | Potency (SKOV3) | Potency (Tov-21-G) | Potency (Tov112D)

CC1=CCC2C(C)(CO)CCCC2(C)C1CC12OC1C(O)C(CO)=CC2O (stereo not given)
inactive: Potency (Hek293T) | Potency (JEG-3) | Potency (OV90) | Potency (PA-1) | Potency (SKOV3) | Potency (Tov-21-G) | Potency (Tov112D)

CN1C(=O)c2ccccc2-n2c(nc3ccccc3c2=O)/C1=C/c1ccccc1
inactive: Potency (Hek293T) | Potency (JEG-3) | Potency (OV90) | Potency (PA-1) | Potency (SKOV3) | Potency (Tov-21-G) | Potency (Tov112D)

CC(=O)OC1C(O)C(C)=C(CCC(C)CC(=O)O)C2(C)CCCC(C)(C)C12 (stereo not given)
inactive: Potency (Hek293T) | Potency (JEG-3) | Potency (OV90) | Potency (PA-1) | Potency (SKOV3) | Potency (Tov-21-G) | Potency (Tov112D)

C=C1[C@@H]2[C@H]3OC(=O)C(=C)[C@@H]3CC[C@@](C)(O)[C@@H]2C[C@@H]1O[C@@H]1O[C@H](CO)[C@@H](O)[C@H](O)[C@H]1O
inactive: Potency (Hek293T) | Potency (JEG-3) | Potency (OV90) | Potency (PA-1) | Potency (SKOV3) | Potency (Tov-21-G) | Potency (Tov112D)

CC(=O)c1c(C)cc(O)cc1O[C@@H]1O[C@H](CO)[C@@H](O)[C@H](O)[C@H]1O
inactive: Potency (Hek293T) | Potency (JEG-3) | Potency (OV90) | Potency (PA-1) | Potency (SKOV3) | Potency (Tov-21-G) | Potency (Tov112D)

CC(=O)N[C@H]1CCN(c2ccc(C3=NOC(CN[S+](=O)([O-])C(C)C)C3)cc2F)C1 (stereo not given in full)
inactive: Potency (Hek293T) | Potency (JEG-3) | Potency (OV90) | Potency (PA-1) | Potency (SKOV3) | Potency (Tov-21-G) | Potency (Tov112D)

CCCC(N[C@@H](C)C(=O)N1[C@H](C(=O)O)C[C@@H]2CCCC[C@@H]21)C(=O)OCC (stereo not given in full)
inactive: Potency (Hek293T) | Potency (JEG-3) | Potency (OV90) | Potency (PA-1) | Potency (SKOV3) | Potency (Tov-21-G) | Potency (Tov112D)

C=CC(C)(C)C12CC3C(=O)NC(Cc4cnc[nH]4)C(=O)N3C1Nc1ccccc12 (stereo not given)
inactive: Potency (Hek293T) | Potency (JEG-3) | Potency (OV90) | Potency (PA-1) | Potency (SKOV3) | Potency (Tov-21-G) | Potency (Tov112D)

C/C=C/C=C/C=C/C(=O)O[C@@H]1C=C(CO)C(O)(C(=O)O)[C@@]2(C)CCCC(C)(C)[C@H]12 (stereo not given in full)
inactive: Potency (Hek293T) | Potency (JEG-3) | Potency (OV90) | Potency (PA-1) | Potency (SKOV3) | Potency (Tov-21-G) | Potency (Tov112D)

CC1(C)CC2C3=CCC4C5(C)CCC(OC6OC(CO)C(O)C(OC7OC(CO)C(O)C(OC8OC(CO)C(O)C(OC9OC(COC%10OC(CO)C(O)C(O)C%10O)C(O)C(O)C9O)C8O)C7O)C6O)C(C)(C)C5CCC4(C)C3(C)CCC2(C(=O)O)CC1O (stereo not given)
inactive: activity change, negative = cytotoxicity (Hek293T) -9.53% [at 6.55 µM] | activity change, negative = cytotoxicity (JEG-3) 6.92% [at 6.55 µM] | activity change, negative = cytotoxicity (OV90) 0.668% [at 6.55 µM] | activity change, negative = cytotoxicity (PA-1) 1.44% [at 6.55 µM] | activity change, negative = cytotoxicity (SKOV3) 0% [at 6.55 µM] | activity change, negative = cytotoxicity (Tov-21-G) -2.7% [at 6.55 µM] | activity change, negative = cytotoxicity (Tov112D) 1.66% [at 6.55 µM]

CC(C)CC(=O)OC[C@H]1O[C@@](COC(=O)CC(C)C)(O[C@H]2O[C@H](CO)[C@@H](O)[C@H](O)[C@H]2O)[C@@H](OC(=O)CC(C)C)[C@@H]1OC(=O)CC(C)C
inactive: Potency (Hek293T) | Potency (JEG-3) | Potency (OV90) | Potency (PA-1) | Potency (SKOV3) | Potency (Tov-21-G) | Potency (Tov112D)

N[C@@H](CC(=O)N1CCn2c(nnc2C(F)(F)F)C1)Cc1[nH]nc2c(F)c(F)ccc12
inactive: Potency (Hek293T) | Potency (JEG-3) | Potency (OV90) | Potency (PA-1) | Potency (SKOV3) | Potency (Tov-21-G) | Potency (Tov112D)

CCOC(=O)[C@H](CCc1ccccc1)N[C@@H](C)C(=O)N1C2CCCCC2C[C@H]1C(=O)O (stereo not given in full)
inactive: Potency (Hek293T) | Potency (JEG-3) | Potency (OV90) | Potency (PA-1) | Potency (SKOV3) | Potency (Tov-21-G) | Potency (Tov112D)

CCOC(=O)c1ccnc(CNCC(=O)N(CC)CCN(C)C)c1
inactive: Potency (Hek293T) | Potency (JEG-3) | Potency (OV90) | Potency (PA-1) | Potency (SKOV3) | Potency (Tov-21-G) | Potency (Tov112D)

Cc1cc(C)cc(NC(=O)Cc2ccc(OC(C)(C)C(=O)O)cc2)c1
inactive: Potency (Hek293T) | Potency (JEG-3) | Potency (OV90) | Potency (PA-1) | Potency (SKOV3) | Potency (Tov-21-G) | Potency (Tov112D)

CC(=O)O[C@H](C[C@@H](C)[C@H]1C(=O)[C@H](O)[C@@]2(C)[C@@H]3CCC4C(C)(C)[C@@H](O[C@@H]5OC[C@H](O)[C@H](O)[C@H]5O)CC[C@@]45C[C@@]35CC[C@]12C)[C@@H]1OC1(C)C (stereo not given in full)
inactive: Potency (Hek293T) | Potency (JEG-3) | Potency (OV90) | Potency (PA-1) | Potency (SKOV3) | Potency (Tov-21-G) | Potency (Tov112D)

C[C@@H]1C/C=C/C=C\C=C\C=C\[C@H](O[C@@H]2O[C@H](C)[C@@H](O)[C@H](N)[C@@H]2O)C[C@@H]2O[C@](O)(C[C@@H](O)C[C@H]3O[C@@H]3/C=C/C(=O)O1)C[C@H](O)[C@H]2C(=O)O
inactive: Potency (Hek293T) | Potency (JEG-3) | Potency (OV90) | Potency (PA-1) | Potency (SKOV3) | Potency (Tov-21-G) | Potency (Tov112D)
